# Screening data as filed in PubChem BioAssay.
# Only some compounds are listed: those with a hit (about 0.93% of all), similar ones and a draw of the others.
# HIV TAR-Tat: HIV-1 TAR-Tat binding disruption; AID 1259389; hit rate 0.6% among 100,000; HIV-1 TAR RNA, Tat peptide displacement FRET; hits give high values; z-score (concentration not given with the values); active = z-score of 3 or more in at least 2 runs
# CDC25B CDK2 inh: human CDC25B-CDK2/CyclinA binding inhibition; hit rate 0.72% among 94,000; HTRF CDC25B-CDK2/CyclinA binding, anti-His/anti-Flag; hits give high values; z-score (no concentration beside the values); in the data active = z-score above about 3.2
# Active calls of the source: *; . = no result given.
SMILES,HIV TAR-Tat,CDC25B CDK2 inh
CN1CCC2(CC1)CC1CC3C=CC1(CN2)O3 (configuration not stated),.,-1.52
COc1cc2c3c(c1O)-c1c(cccc1OC)CC3N(C)CC2 (configuration not stated),-10.8,-0.03
Cc1o[nH]c(=O)c1CC(N)C(=O)O (configuration not stated),.,-1.08
Cc1ccc(C2SCC(=O)Nc3c2c(C)nn3-c2ccc(F)cc2)cc1 (configuration not stated),-0.81,-1.52
NCCc1c[nH]c2ccccc12,0.19,-0.02
CCOc1cc(C2SCC(=O)Nc3c2c(C)nn3-c2nc3ccccc3s2)ccc1O (configuration not stated),0.69,-1.08
Fc1ccc(CNCCc2c[nH]c3ccccc23)cc1F,-0.12,15.8*
COc1ccc(CC2NCCc3cc(OC)c(OC)cc32)cc1OC (configuration not stated),37.4*,-0.3
NCCc1cc(O)c(O)cc1O,28.9*,.
COc1ccc(CCNC2(C#N)CCCCC2)cc1OC,.,-0.88
c1ccc2cc(CNCCc3c[nH]c4ccccc34)ccc2c1,.,-1.45
Fc1ccccc1CNCCc1c[nH]c2ccccc12,0.3,2.32
Cc1nn(-c2ccc(F)cc2)c2c1C(c1ccc(O)cc1)SCC(=O)N2 (configuration not stated),-0.46,-2.3
Cc1ccc(C2SCC(=O)Nc3c2c(C)nn3-c2nc3ccccc3s2)cc1 (configuration not stated),-0.06,-0.38
c1coc(CNCCc2c[nH]c3ccccc23)c1,-0.14,13.5*
c1ccc2c(CN3CCC(N4CCOCC4)CC3)c[nH]c2c1,.,-1.25
C=C1N2CCC(CC2)C1(O)c1ccccc1 (configuration not stated),.,-0.8
COc1cc2c(cc1OC)-c1c(OC)c(OC)cc3c1C(C2)N(C)CC3 (configuration not stated),6.26*,-6.7
NC(Cc1cc(O)c(O)cc1O)C(=O)O (configuration not stated),.,20.2*
CN(C)[C@@H]1C(=O)C(C(N)=O)=C(O)[C@@]2(O)C(=O)C3=C(O)c4c(O)cccc4[C@@](C)(O)[C@H]3[C@H](O)[C@@H]12,22.4*,.
CN[C@@H]1[C@@H](O)C(OC2[C@@H](N)C[C@@H](N)[C@H](O[C@H]3O[C@H](C(C)O)[C@@H](O)[C@H](O)[C@H]3N)[C@H]2O)OC[C@]1(C)O (some centres not stated),1.36,.
CN(C)[C@@H]1C(=O)C(C(N)=O)=C(O)[C@@]2(O)C(=O)C3=C(O)c4c(O)ccc(Cl)c4[C@@](C)(O)[C@H]3C[C@@H]12,12.5*,.
Cc1nn(-c2nc3ccccc3s2)c2c1C(c1ccc(O)c(O)c1)SCC(=O)N2 (configuration not stated),6.47*,-1.95
c1ccc(CN2CCN(C3CCCCC3)CC2)cc1,0.7,-0.99
O=S(=O)(NC1CCCCC1N1CC=C(c2ccccc2)CC1)c1ccccc1 (configuration not stated),1.51,0.42
CCCC(C)n1[nH]c(=O)c2c1NC(=O)CSC2c1ccc2c(c1)OCO2 (configuration not stated),3.6,-1.64
Cc1nn(-c2ccccc2)c2c1C(c1ccc(F)cc1F)SCC(=O)N2 (configuration not stated),0.86,-0.44
